Each sequence was assayed against T1, SALL4 ZFC4 WT (HT-SELEX) (Mus musculus, UniProt Q8BX22 870-940) (assay: HT-SELEX; high values mean tight binding). Conditions: protein: recombinant; vector His6-GST; dsDNA, one strand shown.
T1 sequence: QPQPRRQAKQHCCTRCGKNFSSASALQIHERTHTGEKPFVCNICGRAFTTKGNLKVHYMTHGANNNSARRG
Summary of the method: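 Each canonical k-mer's binding signal is its read fraction expressed as fold change over the initial random library. Reads came from MiSeq sequencing, scanned for 6-mers, after up to 6 triplicate cycles in which purified recombinant mouse SALL4 zinc finger cluster 4 (residues 870–940, 1 µg) bound library DNA (1.5 µg first cycle, 200 ng later) in 100 µl of 10 mM Tris–HCl pH 7.5, 50 mM NaCl, poly(dI-dC), DTT for 10 min at room temperature. Complexes were then Ni2+ bead-captured, washed, PCR-amplified and reselected.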

Sequence | binding signal [fold-change vs cycle 0]
GGTTGA | 0.753 ± 0.0201
GAACTC | 0.875 ± 0.0352
CAGTCC | 0.44 ± 0.0267
GTCCAC | 0.374 ± 0.044
ACGATG | 0.719 ± 0.0288
ACTTGG | 0.787 ± 0.0269
CCTACA | 0.76 ± 0.0346
ATGAGG | 0.907 ± 0.0235
CAACGG | 0.353 ± 0.0289
GGACTA | 0.732 ± 0.0464
ATTCCG | 0.646 ± 0.0192
AGTGTG | 0.745 ± 0.0331
CTACTC | 0.863 ± 0.0395
TAGCGA | 0.54 ± 0.0286
GATGGA | 0.878 ± 0.0295
ATGGCA | 0.55 ± 0.0226
ATCGAC | 0.576 ± 0.0406
CAAAAG | 1.03 ± 0.0267
ACTCGA | 0.761 ± 0.0231
TTGAAA | 1.92 ± 0.106

Sequence | binding signal [fold-change vs cycle 0]
ACAACC | 0.707 ± 0.0139
TCATAA | 3.28 ± 0.256
GTGTAA | 1.24 ± 0.0525
CGTTTA | 1.06 ± 0.0285
AAAGGG | 0.754 ± 0.0569
CTCAGA | 0.791 ± 0.0265
ACGGAT | 0.764 ± 0.0238
ATTTCC | 1.33 ± 0.0842
AATAAT | 4.57 ± 0.438
TTATAA | 4.21 ± 0.59
AAATCA | 1.98 ± 0.081
ATGATC | 1.37 ± 0.0972
GTAAAA | 1.69 ± 0.0918
GTTTGA | 1.14 ± 0.0365
GAACGA | 0.753 ± 0.0422
AGTGGG | 0.455 ± 0.0261
CGTAGC | 0.305 ± 0.0314
CGTGAG | 0.437 ± 0.0456
AATGCA | 1.12 ± 0.0474
CCATGA | 0.874 ± 0.0255
